# Measurements published in PubChem BioAssay (NCATS).
# Records with an inconclusive call do not appear. A call without a number means that no potency is given here. Activity calls are given as the source filed them. The call rests on the fitted dose curve; in most records, active means well fitted curve in the direction sought with a large enough effect; inconclusive means small, poorly fitted or top-dose-only effect, or another doubt; inactive means no such curve, though single readings can be large; an effect the other way counts as inactive or inconclusive.
# Key:
# MKL-1 = assay: qHTS assay to identify novel small-molecules to repurpose for Merkel cell carcinoma treatment (AID 1296009); settings: MCC and control cell lines, CellTiter-Glo viability, 72 h; series mostly up to 46 µM; further: nearly all actives have a fitted effect of over 60% in size; further: potency means the concentration at half of the fitted maximal effect
# In short: (§1)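 72 hr, 37 degree celsius; NPC 8-pt / MIPE 11-pt dose response; compound pinned in DMSO; CellTiter-Glo, 10 min RT, luminescence; normalized to no-cell and DMSO controls.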
# MKL-2 = assay: as above; settings: MCC and control cell lines, CellTiter-Glo viability, 72 h; series mostly up to 46 µM
# In short: as §1
# NIH3T3 = assay: as above; settings: MCC and control cell lines, CellTiter-Glo viability, 72 h; series mostly up to 44.8 µM
# In short: as §1
# UISO = assay: as above; settings: MCC and control cell lines, CellTiter-Glo viability, 72 h; series mostly up to 46 µM
# In short: as §1
# WaGa = assay: as above; settings: MCC and control cell lines, CellTiter-Glo viability, 72 h; series mostly up to 46 µM
# In short: as §1
# C33A = assay: Primary qHTS to identify gynecologic anti-cancer compounds using libraries of approved drugs and bioactive compounds (AID 1345084); settings: Gynecologic cancer cell panel viability, ATPlite luminescence, 48 h; series mostly up to 57.5 µM; further: nearly all actives have a fitted effect of over 55% in size
# In short: (§2)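 Cytotoxicity screen measuring ATP content by luciferase luminescence. Each compound is applied at five concentrations for 48 h at 37 C with 5% CO2.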
# CAOV3 = assay: as above; settings: Gynecologic cancer cell panel viability, ATPlite luminescence, 48 h; series mostly up to 57.5 µM
# In short: as §2
# CASKI = assay: as above; settings: Gynecologic cancer cell panel viability, ATPlite luminescence, 48 h; series mostly up to 57.5 µM
# In short: as §2
# Es-2 = assay: as above; settings: Gynecologic cancer cell panel viability, ATPlite luminescence, 48 h; series mostly up to 57.5 µM
# In short: as §2
# HeLa = assay: as above; settings: Gynecologic cancer cell panel viability, ATPlite luminescence, 48 h; series mostly up to 57.5 µM
# In short: as §2
Compound,Potency (MKL-1),Potency (MKL-2),Potency (NIH3T3),Potency (UISO),Potency (WaGa),Potency (C33A),Potency (CAOV3),Potency (CASKI),Potency (Es-2),Potency (HeLa)
Cc1cc2c(cc1C1(c3ccc(C(=O)O)cn3)CC1)C(C)(C)CCC2(C)C,inactive,inactive,inactive,inactive,inactive,inactive,inactive,–,–,–
Oc1ccc(C=Cc2cc(O)cc(O)c2)cc1,inactive,–,–,–,–,–,–,–,–,–
CCNC(=O)[C@H]1O[C@@H](n2cnc3c(N)nc(NCCc4ccc(CCC(=O)O)cc4)nc32)[C@H](O)[C@H]1O,inactive,inactive,inactive,inactive,inactive,–,–,–,–,–
CCOC(=O)N1c2ccc(C(F)(F)F)cc2[C@@H](N(Cc2cc(C(F)(F)F)cc(C(F)(F)F)c2)C(=O)OC)C[C@H]1CC,inactive,inactive,inactive,inactive,inactive,–,–,–,–,–
CCCCC[C@H](O)C=C[C@H]1[C@H](O)CC(=O)[C@H]1CCCCCCC(=O)O,inactive,–,–,–,–,–,–,–,–,–
Cc1ccc(S(=O)(=O)Nc2nc3ccccc3nc2Nc2ccc3nsnc3c2)cc1,1.82 µM (active),inactive,–,5.12 µM (active),–,–,–,–,–,–
O=C(O)c1nc(=O)[nH]c(=O)[nH]1,inactive,inactive,–,inactive,inactive,–,–,–,–,–
Cn1c(=O)c(-c2c(Cl)cccc2Cl)cc2cnc(Nc3cccc(C(=O)O)c3)nc21,inactive,inactive,inactive,inactive,inactive,inactive,inactive,inactive,inactive,inactive
c1ccc(CNc2nc(N3CCOc4ccccc43)nc3c2CCCC3)cc1,inactive,inactive,inactive,inactive,inactive,inactive,inactive,inactive,inactive,inactive
C=CC[N+]1([C@H]2C[C@H]3[C@@H]4CC[C@H]5C[C@H](O)[C@@H](N6CCOCC6)C[C@]5(C)[C@@H]4CC[C@]3(C)[C@H]2OC(C)=O)CCCC1,inactive,inactive,–,inactive,inactive,–,–,–,–,–
COc1cc(Nc2nc3ccccc3nc2NS(=O)(=O)c2ccc(NC(=O)c3ccc(C)c(OC)c3)cc2)cc(OC)c1,inactive,inactive,inactive,inactive,inactive,inactive,inactive,inactive,inactive,inactive
COC(=O)N1CCN(Cc2cccc(NC(=O)Nc3ccc(C)nc3)c2F)CC1,inactive,inactive,inactive,inactive,inactive,inactive,inactive,inactive,inactive,inactive
Cc1ccccc1-n1c(Cn2nc(-c3cccc(O)c3)c3c(N)ncnc32)nc2cccc(C)c2c1=O,1.05 µM (active),10.5 µM (active),inactive,10.5 µM (active),0.118 µM (active),inactive,inactive,inactive,inactive,inactive
COc1ccc(CCC(=O)Nc2nc3ccc(Cl)cc3s2)cc1OC,inactive,inactive,inactive,inactive,inactive,inactive,inactive,inactive,inactive,inactive
C#C[C@]1(O)CC[C@H]2[C@H]3CCc4cc(OC)ccc4[C@H]3CC[C@@]21C,inactive,inactive,–,inactive,inactive,–,–,–,–,–
CN(C)c1ccccc1CN1CCCN(Cc2ccccc2N(C)C)C1c1ccncc1,inactive,inactive,–,inactive,inactive,–,–,–,–,–
O=C1CCCC(=O)C1C(=O)c1ccc(C(F)(F)F)cc1[N+](=O)[O-],inactive,inactive,–,inactive,inactive,–,–,–,–,–
OC[C@H]1O[C@@H](O[C@H]2[C@@H](O)[C@@](O)(CO)O[C@@H]2CO)[C@H](O)[C@@H](O)[C@@H]1O,inactive,inactive,–,inactive,inactive,–,–,–,–,–
O=C(O)CCC=CCC[C@@H]1[C@H](N2CCCCC2)[C@@H](O)C[C@@H]1OCc1ccc(-c2ccccc2)cc1,inactive,inactive,–,inactive,inactive,–,–,–,–,–
Cc1nc2c([nH]1)CCN(C(=O)c1ccc(NC(=O)c3ccccc3-c3ccccc3)cc1)c1ccccc1-2,inactive,inactive,inactive,inactive,inactive,inactive,inactive,inactive,inactive,inactive
CS(=O)(=O)c1ccc(C2=C(c3ccccc3)C(=O)OC2)cc1,inactive,inactive,inactive,inactive,inactive,inactive,inactive,inactive,inactive,inactive
CC[C@@H]([C@H](C)O)n1ncn(-c2ccc(N3CCN(c4ccc(OCC5CO[C@@](Cn6cncn6)(c6ccc(F)cc6F)C5)cc4)CC3)cc2)c1=O (stereo partly drawn),inactive,inactive,–,inactive,inactive,–,–,–,–,–
COc1cc2c(cc1OC)CC(=O)N(CCCN(C)C[C@H]1Cc3cc(OC)c(OC)cc31)CC2,inactive,inactive,–,inactive,inactive,–,–,–,–,–
